# Several values for one entry are separate records, joined by “and”; a condition that tells them apart may be missing. Identical values can stand only once. Out of some 5,500 compounds screened, about 2,000 (36%) were called active. Another 18% or so got no clear call; they are omitted. This is one part of the list. A number with no mark means an inactive call. No stated cut-off is given here; in the data, active means normalized growth mostly below about 0.91 (no sharp cut-off); inconclusive means no clear call, values can overlap the other calls; inactive means mostly above about 0.92.
# Test: chemical genetic growth profiling, strain panel (AID 1159580);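 further: tested at 20 µM; growth read once vehicle control cultures reached saturation at 30 °C; 1 = growth at the plate median or of vehicle wells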
# Details: S. cerevisiae deletion strains, growth OD
smiles,measurement,setting,value
CN1C(C(=O)Nc2ccccn2)=C(O)c2ccccc2S1(=O)=O,normalized growth,"locus YAL013W, strain DEP1, stronger effect = lower value",0.977 and 0.995
same,normalized growth,"locus YAL021C, strain ccr4, stronger effect = lower value",0.977
same,normalized growth,"locus YAL026C, strain drs2, stronger effect = lower value",0.964
same,normalized growth,"locus YAL030W, strain snc1, stronger effect = lower value",0.944
same,normalized growth,"locus YAL040C, strain CLN3, stronger effect = lower value",1
same,normalized growth,"locus YBL061C, strain skt5, stronger effect = lower value",0.966
same,normalized growth,"locus YBR009C, strain hhf1, stronger effect = lower value",0.932
same,normalized growth,"locus YBR021W, strain FUR4, stronger effect = lower value",0.994
same,normalized growth,"locus YBR023C, strain chs3, stronger effect = lower value",0.982
same,normalized growth,"locus YBR171W, strain sec66, stronger effect = lower value",0.922
same,normalized growth,"locus YBR229C, strain ROT2, stronger effect = lower value",0.965
same,normalized growth,"locus YBR231C, strain swc5, stronger effect = lower value",0.953
same,normalized growth,"locus YBR279W, strain paf1, stronger effect = lower value",0.979
same,normalized growth,"locus YCL011C, strain gbp2, stronger effect = lower value",0.956
same,normalized growth,"locus YCL016C, strain dcc1, stronger effect = lower value",0.969
same,normalized growth,"locus YCL029C, strain bik1, stronger effect = lower value",0.955
same,normalized growth,"locus YCL061C, strain MRC1 (second series), stronger effect = lower value",0.997
same,normalized growth,"locus YCL069W, strain vba3, stronger effect = lower value",0.961
same,normalized growth,"locus YCR088W, strain abp1, stronger effect = lower value",0.968
same,normalized growth,"locus YDL005C, strain med2, stronger effect = lower value",0.964
same,normalized growth,"locus YDL035C, strain GPR1, stronger effect = lower value",1.01
same,normalized growth,"locus YDL040C, strain nat1, stronger effect = lower value",0.966
same,normalized growth,"locus YDL074C, strain BRE1, stronger effect = lower value",0.992
same,normalized growth,"locus YDL101C, strain DUN1, stronger effect = lower value",0.997
same,normalized growth,"locus YDL134C, strain PPH21, stronger effect = lower value",0.98
same,normalized growth,"locus YDL185W, strain tfp1, stronger effect = lower value",0.922
same,normalized growth,"locus YDL192W, strain arf1, stronger effect = lower value",0.966
same,normalized growth,"locus YDR001C, strain nth1, stronger effect = lower value",0.956
same,normalized growth,"locus YDR069C, strain doa4, stronger effect = lower value",0.984
same,normalized growth,"locus YDR101C, strain arx1, stronger effect = lower value",0.966
same,normalized growth,"locus YDR137W, strain rgp1, stronger effect = lower value",0.918
same,normalized growth,"locus YDR150W, strain NUM1, stronger effect = lower value",0.971
same,normalized growth,"locus YDR159W, strain sac3, stronger effect = lower value",0.966
same,normalized growth,"locus YDR162C, strain NBP2, stronger effect = lower value",0.991
same,normalized growth,"locus YDR195W, strain ref2",0.962
same,normalized growth,"locus YDR297W, strain sur2, stronger effect = lower value",0.945
same,normalized growth,"locus YDR318W, strain mcm21, stronger effect = lower value",0.944
same,normalized growth,"locus YDR334W, strain swr1, stronger effect = lower value",0.974
same,normalized growth,"locus YDR335W, strain msn5, stronger effect = lower value",0.97
same,normalized growth,"locus YDR363W, strain ESC2, stronger effect = lower value",1.02
same,normalized growth,"locus YDR388W, stronger effect = lower value",0.953
same,normalized growth,"locus YDR392W, strain spt3, stronger effect = lower value",0.539 (active)
same,normalized growth,"locus YDR502C, strain sam2, stronger effect = lower value",0.957
same,normalized growth,"locus YEL003W, strain gim4, stronger effect = lower value",0.946
same,normalized growth,"locus YEL037C, strain rad23, stronger effect = lower value",0.976
same,normalized growth,"locus YEL061C, strain CIN8 (second series), stronger effect = lower value",0.978
same,normalized growth,"locus YEL061C, strain CIN8, stronger effect = lower value",0.977
same,normalized growth,"locus YER002W, strain NOP16, stronger effect = lower value",0.979
same,normalized growth,"locus YER015W, strain faa2, stronger effect = lower value",0.961
same,normalized growth,"locus YER016W, strain bim1, stronger effect = lower value",0.976
same,normalized growth,"locus YER110C, stronger effect = lower value",0.97
same,normalized growth,"locus YER111C, strain swi4, stronger effect = lower value",0.958
same,normalized growth,"locus YER155C, strain BEM2 (second series), stronger effect = lower value",0.882
same,normalized growth,"locus YER155C, strain BEM2, stronger effect = lower value",0.962
same,normalized growth,"locus YER167W, strain BCK2, stronger effect = lower value",0.968
same,normalized growth,"locus YFR010W, strain ubp6, stronger effect = lower value",0.971
same,normalized growth,"locus YGL078C, strain dbp3, stronger effect = lower value",0.959
same,normalized growth,"locus YGL086W, strain mad1, stronger effect = lower value",0.95
same,normalized growth,"locus YGL167C, strain pmr1, stronger effect = lower value",0.937
same,normalized growth,"locus YGL173C, strain kem1, stronger effect = lower value",0.957
same,normalized growth,"locus YGL227W, strain vid30, stronger effect = lower value",0.964
same,normalized growth,"locus YGL240W, strain doc1, stronger effect = lower value",0.949
same,normalized growth,"locus YGL248W, strain PDE1, stronger effect = lower value",0.984
same,normalized growth,"locus YGL253W, strain hxk2, stronger effect = lower value",0.961
same,normalized growth,"locus YGR078C, strain PAC10, stronger effect = lower value",0.975
same,normalized growth,"locus YGR135W, strain pre9, stronger effect = lower value",0.958
same,normalized growth,"locus YGR229C, strain SMI1, stronger effect = lower value",0.98 and 1.02
same,normalized growth,"locus YGR252W, strain gcn5, stronger effect = lower value",0.99
same,normalized growth,"locus YHR013C, strain ard1, stronger effect = lower value",0.91
same,normalized growth,"locus YHR027C, strain rpn1, stronger effect = lower value",0.982
same,normalized growth,"locus YHR030C, strain SLT2, stronger effect = lower value",0.972 and 0.968
same,normalized growth,"locus YHR079C, strain IRE1 (second series), stronger effect = lower value",0.96
same,normalized growth,"locus YHR079C, strain IRE1, stronger effect = lower value",0.947
same,normalized growth,"locus YHR094C, strain hxt1, stronger effect = lower value",0.956
same,normalized growth,"locus YHR129C, strain ARP1, stronger effect = lower value",0.97
same,normalized growth,"locus YHR142W, strain chs7, stronger effect = lower value",0.951
same,normalized growth,"locus YHR200W, strain rpn10, stronger effect = lower value",0.972
same,normalized growth,"locus YIL066C, strain RNR3, stronger effect = lower value",0.99
same,normalized growth,"locus YIL073C, strain SPO22, stronger effect = lower value",0.985
same,normalized growth,"locus YIL125W, strain kgd1, stronger effect = lower value",0.946
same,normalized growth,"locus YIR030C, strain dcg1, stronger effect = lower value",0.959
same,normalized growth,"locus YJL092W, strain hpr5, stronger effect = lower value",0.962
same,normalized growth,"locus YJL095W, strain BCK1 (second series), stronger effect = lower value",0.951
same,normalized growth,"locus YJL095W, strain BCK1, stronger effect = lower value",0.971 and 0.957
same,normalized growth,"locus YJL115W, strain asf1, stronger effect = lower value",0.985
same,normalized growth,"locus YJL129C, strain trk1, stronger effect = lower value",0.679 (active)
same,normalized growth,"locus YJL134W, strain LCB3, stronger effect = lower value",0.967
same,normalized growth,"locus YJL154C, strain vps35, stronger effect = lower value",0.962
same,normalized growth,"locus YJL164C, strain tpk1, stronger effect = lower value",0.951
same,normalized growth,"locus YJL166W, strain qcr8, stronger effect = lower value",0.898 (active)
same,normalized growth,"locus YJL168C, strain set2, stronger effect = lower value",0.938
same,normalized growth,"locus YJL187C, strain SWE1 (second series), stronger effect = lower value",0.999
same,normalized growth,"locus YJR043C, strain POL32, stronger effect = lower value",0.995
same,normalized growth,"locus YJR066W, strain TOR1, stronger effect = lower value",0.918
same,normalized growth,"locus YJR075W, strain HOC1, stronger effect = lower value",0.991 and 1

# From PubChem BioAssay AID1159580 (chemical genetic matrix, 2015)
